# Source: PubChem BioAssay (NCATS)
# Results filed as inconclusive are left out. Where a call stands in place of a potency, no number is given. The source made the active and inactive calls. Calls follow the shape of the dose curve; as a rule, active = well fitted curve in the direction sought with a large enough effect; inconclusive = small, poorly fitted or top-dose-only effect, or another doubt; inactive = no such curve, though single readings can be large; an effect the other way counts as inactive or inconclusive.
# What was measured:
# [1] = S16 Schwann cell PMP22 intronic element firefly luciferase assay (AID 624032); settings: S16 rat Schwann cells, PMP22 element FLuc, 24 h; series mostly up to 57.5 µM; also: nearly all actives have a fitted effect of over 30% in size
# How it was run: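 Rat S16 Schwann cells stably carrying firefly luciferase driven by a PMP22 intronic element, in 10% FBS, treated 24 h at 37 C. ONE-Glo luminescence normalized to PTC124 control and DMSO (0%); curves classed by r2, magnitude and activity.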
# AA1029 = assay: qHTS profiling for inhibitors of Plasmodium falciparum proliferation (AID 504749); also: nearly all actives have a fitted effect of over 60% in size; also: potency is read from the fitted curve at half-maximal effect; settings: P. falciparum in erythrocytes, SYBR Green DNA, 72 h; series mostly up to 28.7 µM
# How it was run: (§1)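 SYBR Green fluorescence (ex 485 nm, em 535 nm) reports parasite DNA after 72 h compound exposure of infected red cells at 0.3% parasitemia, 2.5% hematocrit; signal normalized to 0.29 uM artemisinin and vehicle wells.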
# C2A = assay: as above; settings: P. falciparum in erythrocytes, SYBR Green DNA, 72 h; series mostly up to 28.7 µM
# How it was run: as §1
# CP211 = assay: as above; settings: P. falciparum in erythrocytes, SYBR Green DNA, 72 h; series mostly up to 28.7 µM
# How it was run: as §1
# CP217 = assay: as above; settings: P. falciparum in erythrocytes, SYBR Green DNA, 72 h; series mostly up to 28.7 µM
# How it was run: as §1
# CP256 = assay: as above; settings: P. falciparum in erythrocytes, SYBR Green DNA, 72 h; series mostly up to 28.7 µM
# How it was run: as §1
# CP260 = assay: as above; settings: P. falciparum in erythrocytes, SYBR Green DNA, 72 h; series mostly up to 28.7 µM
# How it was run: as §1
# CP269 = assay: as above; settings: P. falciparum in erythrocytes, SYBR Green DNA, 72 h; series mostly up to 28.7 µM
# How it was run: as §1
# CP297 = assay: as above; settings: P. falciparum in erythrocytes, SYBR Green DNA, 72 h; series mostly up to 28.7 µM
# How it was run: as §1
# CP325 = assay: as above; settings: P. falciparum in erythrocytes, SYBR Green DNA, 72 h; series mostly up to 28.7 µM
# How it was run: as §1
# CP329 = assay: as above; settings: P. falciparum in erythrocytes, SYBR Green DNA, 72 h; series mostly up to 28.7 µM
# How it was run: as §1
# DIV14 = assay: as above; settings: P. falciparum in erythrocytes, SYBR Green DNA, 72 h; series mostly up to 28.7 µM
# How it was run: as §1
# DIV17 = assay: as above; settings: P. falciparum in erythrocytes, SYBR Green DNA, 72 h; series mostly up to 28.7 µM
# How it was run: as §1
# ICS = assay: as above; settings: P. falciparum in erythrocytes, SYBR Green DNA, 72 h; series mostly up to 28.7 µM
# How it was run: as §1
# N140 = assay: as above; settings: P. falciparum in erythrocytes, SYBR Green DNA, 72 h; series mostly up to 28.7 µM
# How it was run: as §1
# P93_24 = assay: as above; settings: P. falciparum in erythrocytes, SYBR Green DNA, 72 h; series mostly up to 28.7 µM
# How it was run: as §1
# PC15 = assay: as above; settings: P. falciparum in erythrocytes, SYBR Green DNA, 72 h; series mostly up to 28.7 µM
# How it was run: as §1
# SC27B = assay: as above; settings: P. falciparum in erythrocytes, SYBR Green DNA, 72 h; series mostly up to 28.7 µM
# How it was run: as §1
# TAB165 = assay: as above; settings: P. falciparum in erythrocytes, SYBR Green DNA, 72 h; series mostly up to 28.7 µM
# How it was run: as §1
# 3D7 = assay: as above; settings: P. falciparum in erythrocytes, SYBR Green DNA, 72 h; series mostly up to 28.7 µM
# How it was run: as §1
SMILES,outcome [1],Potency (AA1029),Potency (C2A),Potency (CP211),Potency (CP217),Potency (CP256),Potency (CP260),Potency (CP269),Potency (CP297),Potency (CP325),Potency (CP329),Potency (DIV14),Potency (DIV17),Potency (ICS),Potency (N140),Potency (P93_24),Potency (PC15),Potency (SC27B),Potency (TAB165),Potency (3D7)
C[N+]1(C)C2CC[C@H]1CC(OC(=O)[C@@H](CO)c1ccccc1)C2 (stereo not given in full),inactive,inactive,inactive,inactive,inactive,inactive,inactive,inactive,inactive,inactive,inactive,inactive,inactive,inactive,inactive,inactive,inactive,inactive,inactive,
C[C@@H]1O[C@@H](O[C@H]2C[C@@H](O)[C@@]3(CO)[C@H]4[C@H](O)C[C@]5(C)[C@@H](C6=CC(=O)OC6)CC[C@]5(O)[C@H]4CC[C@@]3(O)C2)[C@@H](O)[C@H](O)[C@H]1O,,inactive,inactive,inactive,inactive,inactive,inactive,inactive,inactive,inactive,inactive,inactive,inactive,inactive,inactive,inactive,,inactive,inactive,inactive
C=C[C@@H]1CN2CC[C@H]1C[C@H]2[C@H](O)c1ccnc2ccccc12,inactive,891 nM (active),1410 nM (active),953 nM (active),1260 nM (active),1120 nM (active),794 nM (active),1070 nM (active),757 nM (active),675 nM (active),1510 nM (active),426 nM (active),379 nM (active),224 nM (active),794 nM (active),447 nM (active),224 nM (active),1000 nM (active),355 nM (active),158 nM (active)
O=C1C[C@@H]2OCC=C3CN4CC[C@]56c7ccccc7N1[C@@H]5[C@@H]2[C@H]3C[C@H]46 (tested in a mixture with another compound),inactive,,,,,,,,,,,,,,,,inactive,,,inactive
C[C@@H](Cc1ccc(O)cc1)NC[C@@H](O)c1cc(O)cc(O)c1,inactive,inactive,inactive,inactive,inactive,inactive,inactive,inactive,inactive,inactive,inactive,inactive,inactive,inactive,inactive,inactive,inactive,inactive,inactive,inactive
